# Pf growth 96h – P. falciparum growth inhibition at 96 hours; P. falciparum luciferase reporter growth, 96 h; Potency, µM (doses to about 28.7 µM), actives largely listed as inhibitors; 6.9% of 320,000 active
#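 Parasite growth measured via integrated firefly luciferase reporter in P. falciparum. Infected erythrocytes at 2% hematocrit, 0.05% parasitemia final were treated 96 hours at 37 C under 5% CO2, and luminescence was read.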
# Marburg entry inh – blocks Marburg virus binding to or entry into cells. Marburg virus pseudotyped entry inhibition, cell reporter. Potency, µM (doses to about 37.8 µM), actives largely listed as inhibitors. 1.8% of 300,000 active. AID 540276; calls by dose curve; tested in HEK293 cells
# LASV entry inh – blocks Lassa virus binding to or entry into cells; Lassa virus pseudotype entry inhibition, cell reporter; Potency, µM (titrated, usually from 37.9 µM), most hits filed as inhibitors; 1.2% of 300,000 active; AID 540256; calls by dose curve; tested in HEK293 cells; also: nearly all actives have a fitted effect of over 50% in size
# Cycloheximide cs – counter-screen for Shiga toxin inhibitors: cycloheximide protein synthesis inhibition; max response, %; 12% of 300,000 active; AID 2314; cell reporter, cycloheximide protein synthesis inhibition counterscreen; in the data active = max response mostly above about 13%, no sharp cut-off; inactive = mostly below about 14%; also: read at 38.3 µM for the half of the compounds with a filed dose
# Shiga toxin inh – inhibitors of Shiga toxin in Vero cells; Vero cells, Shiga toxin protein synthesis inhibition reporter; inhibition, % at 38.7 µM; 9.2% of 290,000 active; AID 2315; in the data active = inhibition mostly above about 28%, no sharp cut-off; inactive = mostly below about 43%
# Pf growth 48h – P. falciparum growth inhibition at 48 hours (one generation); 5.9% of 310,000 active; P. falciparum luciferase growth in erythrocytes, 48 h; AID 504832; Potency, µM (highest dose often 28.7 µM), actives largely listed as inhibitors
#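 A one-generation exposure of luciferase-tagged malaria parasites in RPMI 1640/Albumax erythrocyte culture, 37 C and 5% CO2. Inhibition is inferred from decreased luminescence after adding detection reagent.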
# A number is an active result; . = inactive; ? = inconclusive; / = no result shown; + = active, no number; ! = a repeat was not active; [ ] = dose if it differs, or a comment. The list is not random: actives were taken first. Their share in the collection is about 19%. Unless noted, calls follow the shape of the dose curve; as a rule, active = well fitted inhibition curve with a large enough effect; inconclusive = small, poorly fitted or top-dose-only effect, or another doubt; inactive = no such curve, though single readings can be large or run the other way.
SMILES,Pf growth 96h,Marburg entry inh,LASV entry inh,Cycloheximide cs,Shiga toxin inh,Pf growth 48h
CCOC(=O)c1ccc(N/C=C/C(=O)c2ccccc2)cc1,?,?,?,43,54,.
COc1ccc(OC)c(C2C(C(=O)c3cccs3)=C(O)C(=O)N2CCN(C)C)c1 (configuration not stated),.,.,.,.,.,.
O=c1[nH]n2c(=O)c3c([nH]c2c1N=Nc1cccc(Cl)c1)CCC3,?,?,.,.,.,.
COc1ccc(C(=O)CSc2nnc(-c3ccc(C)cc3)o2)cc1,.,.,.,.,.,.
O=C(N/N=C/c1cc([N+](=O)[O-])ccc1O)c1c[nH]c2ccccc12,?,/,/,.,.,?
COc1ccc(C(=O)CC(=O)C(=O)Nc2cc(OC)c(OC)c(OC)c2)cc1,.,/,/,.,.,/
Cc1csc2nc(COC(=O)c3ccccc3NC(=O)c3cccc(Br)c3)cc(=O)n12,/,/,.,/,/,/
Cc1cc(NC(=O)COn2nnc3ccc(S(C)(=O)=O)cc32)ccc1Br,.,/,/,.,.,.
COc1ccc(NC(=O)c2ccc(C)cc2)c[n+]1[O-],.,.,.,12,.,.
C[C@@H]1C=C[C@](Cc2ccccc2)(C(=O)NCCc2c[nH]c3ccccc23)N1C(=O)c1ccccc1,?,?,8.2µM,.,.,?
CCn1c(SCc2nc(-c3ccccc3)no2)nnc1-c1ccco1,?,.,.,.,.,?
CCOC(=O)c1nnn(-c2ccccc2)c1C,.,.,?,.,.,.
COc1ccc2c(c1)CC/C(=C\C=C\c1ccccc1)C2=O,?,?,.,25.2,43.9,?
COc1ccc(N(CCCN2C(=O)c3cccc4cccc(c34)C2=O)C(=O)c2ccncc2)cc1,1.5µM,?,.,.,.,2.3µM
CCn1c(COc2ccccc2C(N)=O)nc2ccccc21,/,.,.,.,.,.
CCOC(=O)NN1C(=O)c2ccccc2NC1C (configuration not stated),.,/,/,.,.,.
C[n+]1ccccc1/C=C/c1ccc(F)c(F)c1,.,?,.,.,/,?
Cc1ccc2[nH]c(=O)c(C(c3nnnn3C3CCCC3)N3CCCc4ccccc43)cc2c1 (configuration not stated),.,5.8µM,?,.,.,?
CC1CCN(C(=O)COC(=O)Cc2c[nH]c3ccccc23)CC1,.,.,.,.,.,?
O=C(CCc1nnc2ccc(NCc3ccco3)nn12)N1CCCCC1,.,/,/,.,.,.
CC(C)(C)c1ccc(-c2nc3[nH]c(=O)cc(NC(=O)c4ccco4)n3n2)cc1,4.1µM,/,/,.,.,10µM
CC1=NN(c2ccccc2)C(=O)/C1=C/c1c(O)n(-c2ccc(F)cc2)[nH]c1=O,.,.,.,24.3,.,.
Cc1cccc(CN2C(=O)N/C(=C/c3cc(C)n(-c4ccccn4)c3C)C2=O)c1,/,.,.,.,.,13.1µM
C[C@]12C(=O)N(c3ccccc3)C(=O)N1[C@@H]1c3ccccc3OC[C@@H]1[C@H]2c1ccccc1,.,/,/,.,.,?
CCN(Cc1ccncc1)C(=O)c1cc(COc2ccc(F)cc2Cl)on1,?,.,.,.,.,?
SMILES,Pf growth 96h,Marburg entry inh,LASV entry inh,Cycloheximide cs,Shiga toxin inh,Pf growth 48h
O=c1[nH]c(CN2CCN(c3ccc(O)cc3)CC2)nc2scc(-c3ccc(Cl)cc3)c12,?,/,/,.,.,3.7µM
CCCOc1cccc(C2C(C(=O)c3cc4ccccc4o3)=C(O)C(=O)N2c2cc(C)on2)c1 (configuration not stated),3.7µM,/,/,.,.,?
COc1ccc(CCn2c(=N)c(C(=O)NCC3CCCO3)cc3c(=O)n4ccccc4nc32)cc1 (configuration not stated),4.65µM,/,/,.,.,4.65µM
COC(=O)c1c(NC(=O)c2ccco2)sc(C)c1C,/,.,.,.,.,.
COc1cc(/C=N/Nc2nc3ccccc3s2)ccc1OC(=O)c1ccccc1F,?,?,?,43,+,.
Cc1ccc(NC(=O)c2cccc3c2C(=O)N(C2CCCCC2)C3)c(C)c1,?,.,.,.,.,?
CCCCCCCCCC[Si](C)(C)CCC(=O)NC(Cc1ccc(C)cc1)c1ccccc1 (configuration not stated),/,7.94µM!,.,/,/,/
CC(=O)Nc1cccc(-c2cn3cccnc3n2)c1,/,/,.,/,/,/
CN1C(=O)NC(c2ccccc2Cl)C2=C1CC(C)(C)CC2=O (configuration not stated),.,.,.,.,.,.
CCc1cc2cc(C)ccc2nc1SCC(=O)N1CCN(C(=O)c2ccco2)CC1,?,.,.,.,.,?
CCOC(=O)c1c(NC(=O)CSc2nnc(-c3ccccc3)n2CC)sc(C(C)=O)c1C,?,?,.,.,.,?
Cc1nnc(N/N=C/c2c(O)n(-c3cccc(C(F)(F)F)c3)c(=O)c3ccccc23)[nH]c1=O,?,/,/,.,.,6.6µM
Clc1ccc(C2Nc3cccc4cccc(c34)N2)c(Cl)c1,/,?,.,/,/,/
CN1C(=O)N(C)C(=O)C2(Cc3c(ccc4ccccc34)N(C)C2)C1=O,.,.,.,.,.,.
O=C(NCCCn1ccnc1)C(=O)NCC(c1cccnc1)N1CCN(c2ccccc2)CC1 (configuration not stated),.,.,.,.,.,.
Nc1nc(N)nc(-c2cc([N+](=O)[O-])ccc2O)n1,2.1µM,/,/,/,/,.
O=C(N/N=C/c1cc2c(c([N+](=O)[O-])c1)OCO2)c1ccncc1,2.3µM,.,?,.,/,.
CCOc1cc(/C=N\NC(=O)c2c(C)nc3ccccn23)ccc1O,.,.,.,13,/,.
COc1ccc(C(=O)NCCc2c[nH]c3ccccc23)cc1OC,?,.,.,.,.,.
COC(=O)c1ccc(CS(=O)(=O)c2ccc(F)cc2)o1,5.2µM,/,/,.,.,.
CCOc1ccc(N2CC(=O)Nc3ccccc3NCC2=O)cc1,8.28µM,?,.,.,.,.
CCOCCn1c(C(C)O)nc2ccccc21 (configuration not stated),3.7µM,.,.,.,.,.
COc1ccc(C[C@@H]2CN3C(=NC[C@@H]3C)N2C[C@H](C)NC(=O)CCC2CCCCC2)cc1,?,/,/,.,.,?
COCC(=O)Nc1ccc(Br)c(C)c1,.,.,.,.,.,.
CN1C(=O)N(C)C(=O)C2(Cc3cc(NC(=O)c4ccccc4)ccc3N3CCCC32)C1=O (configuration not stated),10.4µM,.,.,.,.,9.28µM
C[C@H]1NS(=O)(=O)c2ccc(Br)cc2O[C@H]1c1ccccc1,/,.,/,/,/,/
Cc1ccc(-c2nnc(N)s2)cc1,.,.,.,43,66,.
COc1ccc(NP(=O)(Nc2ccc(OC)cc2)Oc2ccccc2)cc1,.,?,?,.,.,.
CSc1nsc(SCC(=O)NC2CCCCC2)n1,/,?,.,27,.,.
CCc1ccc(C(=O)COC(=O)C(NC(=O)C2CCC(C)CC2)C(C)C)cc1 (configuration not stated),/,.,.,/,/,/
